Where a chain is given by its changes, count along the chain named.
How the values were obtained:
Assay in all cases: PBM; 200 nM protein, PBS
Conditions in all cases: dsDNA, one strand shown
[1] = target: HOXB4 (Homo sapiens, UniProt P17483 148-234)
[2] = target: HOXA4 (Homo sapiens, UniProt Q00056 201-287, W262R)
[3] = target: PRRX1 (Homo sapiens, UniProt P54821 80-166, F113S)
[4] = target: HOXA2 (Homo sapiens, UniProt O43364 129-215, R185T)
[5] = target: HOXA4 (Homo sapiens, UniProt Q00056 201-287, R217L)
[6] = target: HOXB4 (Homo sapiens, UniProt P17483 148-234, V174I)
[7] = target: MSX2 (Homo sapiens, UniProt P35548 130-214, R199I)
[8] = target: HOXA4 (Homo sapiens, UniProt Q00056 201-287)
[9] = target: MSX2 (Homo sapiens, UniProt P35548 130-214)
[10] = target: MSX2 (Homo sapiens, UniProt P35548 130-214, F161Y)
[11] = target: VAX1 (Homo sapiens, UniProt Q5SQQ9 86-172, T142I)
[12] = target: HOXA4 (Homo sapiens, UniProt Q00056 201-287, W262F)
[13] = target: PRRX1 (Homo sapiens, UniProt P54821 80-166)
[14] = target: VAX1 (Homo sapiens, UniProt Q5SQQ9 86-172, K157R)
[15] = target: T1, VENTX (Homo sapiens, UniProt O95231 78-163, R121Q)
T1 sequence: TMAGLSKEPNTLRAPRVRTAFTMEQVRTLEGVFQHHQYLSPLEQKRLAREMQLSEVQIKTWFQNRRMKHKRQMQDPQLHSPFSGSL

[16] = target: T2, VENTX (Homo sapiens, UniProt O95231 78-163, Y115F)
T2 sequence: T1 sequence with Y38F, Q44R

[17] = target: T3, PAX4 (Homo sapiens, UniProt O43316 9-242, R200Q)
T3 sequence: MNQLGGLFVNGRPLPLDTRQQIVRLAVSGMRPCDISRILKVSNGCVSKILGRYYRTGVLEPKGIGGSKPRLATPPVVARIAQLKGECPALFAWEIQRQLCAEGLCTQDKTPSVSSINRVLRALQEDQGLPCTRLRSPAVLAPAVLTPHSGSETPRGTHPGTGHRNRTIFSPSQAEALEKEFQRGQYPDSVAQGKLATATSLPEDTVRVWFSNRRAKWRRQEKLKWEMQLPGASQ

[18] = target: T4, PAX4 (Homo sapiens, UniProt O43316 9-242, F177V)
T4 sequence: T3 sequence with F169V, Q192R

[19] = target: T5, PAX4 (Homo sapiens, UniProt O43316 9-242, F177Y)
T5 sequence: T3 sequence with F169Y, Q192R

[20] = target: HOXB6 (Homo sapiens, UniProt P17509 132-218, K202E)
HOXB6, sequence (P17509 132-218 K202E): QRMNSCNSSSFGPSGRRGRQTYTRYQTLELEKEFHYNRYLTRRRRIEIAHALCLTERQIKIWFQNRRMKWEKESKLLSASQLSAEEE

HOXB4 (Homo sapiens, UniProt P17483 148-234, V174I), sequence (P17483 148-234 V174I): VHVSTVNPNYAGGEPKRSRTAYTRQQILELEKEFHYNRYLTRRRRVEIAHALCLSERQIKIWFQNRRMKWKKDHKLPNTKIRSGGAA
PRRX1 (Homo sapiens, UniProt P54821 80-166), sequence (P54821 80-166): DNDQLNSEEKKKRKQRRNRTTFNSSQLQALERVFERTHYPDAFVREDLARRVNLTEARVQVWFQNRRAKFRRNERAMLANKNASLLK
VAX1 (Homo sapiens, UniProt Q5SQQ9 86-172, K157R), sequence (Q5SQQ9 86-172 K157R): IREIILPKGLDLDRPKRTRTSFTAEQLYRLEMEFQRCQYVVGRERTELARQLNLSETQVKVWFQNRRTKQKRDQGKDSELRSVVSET
MSX2 (Homo sapiens, UniProt P35548 130-214, F161Y), sequence (P35548 130-214 F161Y): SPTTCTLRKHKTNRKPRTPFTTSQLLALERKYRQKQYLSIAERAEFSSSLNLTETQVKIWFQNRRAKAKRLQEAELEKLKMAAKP
HOXA4 (Homo sapiens, UniProt Q00056 201-287), sequence (Q00056 201-287): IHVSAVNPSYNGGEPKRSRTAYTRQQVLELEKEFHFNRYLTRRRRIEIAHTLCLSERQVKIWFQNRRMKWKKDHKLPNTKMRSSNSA
VAX1 (Homo sapiens, UniProt Q5SQQ9 86-172, T142I), sequence (Q5SQQ9 86-172 T142I): as the sequence (Q5SQQ9 86-172 K157R) above, with T57I, R72K counted along it
HOXB4 (Homo sapiens, UniProt P17483 148-234), sequence (P17483 148-234): as the sequence (P17483 148-234 V174I) above, with I27V counted along it
MSX2 (Homo sapiens, UniProt P35548 130-214, R199I), sequence (P35548 130-214 R199I): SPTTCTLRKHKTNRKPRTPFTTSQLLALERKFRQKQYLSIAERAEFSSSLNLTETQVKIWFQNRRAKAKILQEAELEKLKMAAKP
HOXA2, sequence (O43364 129-215 R185T): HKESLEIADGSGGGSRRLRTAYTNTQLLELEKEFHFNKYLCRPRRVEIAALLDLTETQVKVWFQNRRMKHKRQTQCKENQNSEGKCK
HOXA4 (Homo sapiens, UniProt Q00056 201-287, W262R), sequence (Q00056 201-287 W262R): as the sequence (Q00056 201-287) above, with W62R counted along it
MSX2 (Homo sapiens, UniProt P35548 130-214), sequence (P35548 130-214): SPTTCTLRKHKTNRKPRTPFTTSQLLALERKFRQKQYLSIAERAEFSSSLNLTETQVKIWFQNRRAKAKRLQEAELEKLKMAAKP
PRRX1 (Homo sapiens, UniProt P54821 80-166, F113S), sequence (P54821 80-166 F113S): as the sequence (P54821 80-166) above, with F34S counted along it
HOXA4 (Homo sapiens, UniProt Q00056 201-287, W262F), sequence (Q00056 201-287 W262F): as the sequence (Q00056 201-287) above, with W62F counted along it
HOXA4 (Homo sapiens, UniProt Q00056 201-287, R217L), sequence (Q00056 201-287 R217L): as the sequence (Q00056 201-287) above, with R17L counted along it

Sequence	binding signal [1]	binding signal [2]	binding signal [3]	binding signal [4]	binding signal [5]	binding signal [6]	binding signal [7]	binding signal [8]	binding signal [9]	binding signal [10]	binding signal [11]	binding signal [12]	binding signal [13]	binding signal [14]	binding signal [15]	binding signal [16]	binding signal [17]	binding signal [18]	binding signal [19]	binding signal [20]
CTCAATTA	13.1 upbm affinity estimate (log intensity, higher = more binding, comparable within an allelic series)	10.4 upbm affinity estimate (log intensity, higher = more binding, comparable within an allelic series)	11.2 upbm affinity estimate (log intensity, higher = more binding, comparable within an allelic series)	12.6 upbm affinity estimate (log intensity, higher = more binding, comparable within an allelic series)	12 upbm affinity estimate (log intensity, higher = more binding, comparable within an allelic series)	13.8 upbm affinity estimate (log intensity, higher = more binding, comparable within an allelic series)	12.7 upbm affinity estimate (log intensity, higher = more binding, comparable within an allelic series)	13.6 upbm affinity estimate (log intensity, higher = more binding, comparable within an allelic series)	13.9 upbm affinity estimate (log intensity, higher = more binding, comparable within an allelic series)	13.5 upbm affinity estimate (log intensity, higher = more binding, comparable within an allelic series)	12.8 upbm affinity estimate (log intensity, higher = more binding, comparable within an allelic series)	11.4 upbm affinity estimate (log intensity, higher = more binding, comparable within an allelic series)	13.4 upbm affinity estimate (log intensity, higher = more binding, comparable within an allelic series)	12.9 upbm affinity estimate (log intensity, higher = more binding, comparable within an allelic series)						
ACTAATTG	13.1 upbm affinity estimate (log intensity, higher = more binding, comparable within an allelic series)	10.5 upbm affinity estimate (log intensity, higher = more binding, comparable within an allelic series)	11.2 upbm affinity estimate (log intensity, higher = more binding, comparable within an allelic series)	13.2 upbm affinity estimate (log intensity, higher = more binding, comparable within an allelic series)	11.8 upbm affinity estimate (log intensity, higher = more binding, comparable within an allelic series)	13.8 upbm affinity estimate (log intensity, higher = more binding, comparable within an allelic series)	13.1 upbm affinity estimate (log intensity, higher = more binding, comparable within an allelic series)	13.7 upbm affinity estimate (log intensity, higher = more binding, comparable within an allelic series)	14 upbm affinity estimate (log intensity, higher = more binding, comparable within an allelic series)	13.7 upbm affinity estimate (log intensity, higher = more binding, comparable within an allelic series)	13 upbm affinity estimate (log intensity, higher = more binding, comparable within an allelic series)	11.4 upbm affinity estimate (log intensity, higher = more binding, comparable within an allelic series)	13.3 upbm affinity estimate (log intensity, higher = more binding, comparable within an allelic series)	13.3 upbm affinity estimate (log intensity, higher = more binding, comparable within an allelic series)	12.3 upbm affinity estimate (log intensity, higher = more binding, comparable within an allelic series)	11.9 upbm affinity estimate (log intensity, higher = more binding, comparable within an allelic series)	12 upbm affinity estimate (log intensity, higher = more binding, comparable within an allelic series)	10.3 upbm affinity estimate (log intensity, higher = more binding, comparable within an allelic series)	10.7 upbm affinity estimate (log intensity, higher = more binding, comparable within an allelic series)	
GTCAATTA	13.3 upbm affinity estimate (log intensity, higher = more binding, comparable within an allelic series)	10.5 upbm affinity estimate (log intensity, higher = more binding, comparable within an allelic series)	11 upbm affinity estimate (log intensity, higher = more binding, comparable within an allelic series)	12.9 upbm affinity estimate (log intensity, higher = more binding, comparable within an allelic series)	12.1 upbm affinity estimate (log intensity, higher = more binding, comparable within an allelic series)	13.9 upbm affinity estimate (log intensity, higher = more binding, comparable within an allelic series)	12.6 upbm affinity estimate (log intensity, higher = more binding, comparable within an allelic series)	13.8 upbm affinity estimate (log intensity, higher = more binding, comparable within an allelic series)	13.8 upbm affinity estimate (log intensity, higher = more binding, comparable within an allelic series)	13.4 upbm affinity estimate (log intensity, higher = more binding, comparable within an allelic series)	13.1 upbm affinity estimate (log intensity, higher = more binding, comparable within an allelic series)	11.3 upbm affinity estimate (log intensity, higher = more binding, comparable within an allelic series)	13.3 upbm affinity estimate (log intensity, higher = more binding, comparable within an allelic series)	13.2 upbm affinity estimate (log intensity, higher = more binding, comparable within an allelic series)	11.7 upbm affinity estimate (log intensity, higher = more binding, comparable within an allelic series)					9.73 upbm affinity estimate (log intensity, higher = more binding, comparable within an allelic series)
CTAATTAG	13.6 upbm affinity estimate (log intensity, higher = more binding, comparable within an allelic series)	10.8 upbm affinity estimate (log intensity, higher = more binding, comparable within an allelic series)	12 upbm affinity estimate (log intensity, higher = more binding, comparable within an allelic series)	14.2 upbm affinity estimate (log intensity, higher = more binding, comparable within an allelic series)	12.6 upbm affinity estimate (log intensity, higher = more binding, comparable within an allelic series)	14.2 upbm affinity estimate (log intensity, higher = more binding, comparable within an allelic series)	13.6 upbm affinity estimate (log intensity, higher = more binding, comparable within an allelic series)	14.2 upbm affinity estimate (log intensity, higher = more binding, comparable within an allelic series)	14.2 upbm affinity estimate (log intensity, higher = more binding, comparable within an allelic series)	13.9 upbm affinity estimate (log intensity, higher = more binding, comparable within an allelic series)	14.1 upbm affinity estimate (log intensity, higher = more binding, comparable within an allelic series)	12.6 upbm affinity estimate (log intensity, higher = more binding, comparable within an allelic series)	13.7 upbm affinity estimate (log intensity, higher = more binding, comparable within an allelic series)	14.3 upbm affinity estimate (log intensity, higher = more binding, comparable within an allelic series)	13 upbm affinity estimate (log intensity, higher = more binding, comparable within an allelic series)	12.8 upbm affinity estimate (log intensity, higher = more binding, comparable within an allelic series)	13.1 upbm affinity estimate (log intensity, higher = more binding, comparable within an allelic series)	11.2 upbm affinity estimate (log intensity, higher = more binding, comparable within an allelic series)	11.8 upbm affinity estimate (log intensity, higher = more binding, comparable within an allelic series)	10.2 upbm affinity estimate (log intensity, higher = more binding, comparable within an allelic series)
GGCAATTA	13.1 upbm affinity estimate (log intensity, higher = more binding, comparable within an allelic series)	10.5 upbm affinity estimate (log intensity, higher = more binding, comparable within an allelic series)		13 upbm affinity estimate (log intensity, higher = more binding, comparable within an allelic series)	12.1 upbm affinity estimate (log intensity, higher = more binding, comparable within an allelic series)	13.6 upbm affinity estimate (log intensity, higher = more binding, comparable within an allelic series)	12.9 upbm affinity estimate (log intensity, higher = more binding, comparable within an allelic series)	13.7 upbm affinity estimate (log intensity, higher = more binding, comparable within an allelic series)	13.9 upbm affinity estimate (log intensity, higher = more binding, comparable within an allelic series)	13.6 upbm affinity estimate (log intensity, higher = more binding, comparable within an allelic series)	13 upbm affinity estimate (log intensity, higher = more binding, comparable within an allelic series)	11.4 upbm affinity estimate (log intensity, higher = more binding, comparable within an allelic series)		12.8 upbm affinity estimate (log intensity, higher = more binding, comparable within an allelic series)	11.9 upbm affinity estimate (log intensity, higher = more binding, comparable within an allelic series)	11.8 upbm affinity estimate (log intensity, higher = more binding, comparable within an allelic series)				9.93 upbm affinity estimate (log intensity, higher = more binding, comparable within an allelic series)

From article PMC11006913
